From PubChem BioAssay AID425 (Sanford-Burnham Center for Chemical Genomics, 2006)
Where “and” joins values, the source holds several entries; their conditions need not be identical. Identical values can stand only once. The campaign covered roughly 110,000 compounds. About 190 (0.17%) were called active. Many of the other results were omitted from the sample, so actives are more common in it than they were. Measured potencies and affinities stand elsewhere. A number with no mark means an inactive call. No stated cut-off is given here; in the data, active means inhibition above about 50%; inactive means the rest.

The compounds below were run against Dual specificity protein phosphatase 6 (Rattus norvegicus) (UniProt Q64346) (assay: MKP-3 phosphatase inhibitors, primary screen, biochemical, rat enzyme, in vitro (AID 425;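 further: plate controls were vehicle for no effect and reference inhibitor for full effect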)). Settings: recombinant MKP-3 phosphatase activity, fluorescence; at 20 µM; active compounds read high.
Sequence of Dual specificity protein phosphatase 6 (Rattus norvegicus) (Q64346 whole entry, looked up): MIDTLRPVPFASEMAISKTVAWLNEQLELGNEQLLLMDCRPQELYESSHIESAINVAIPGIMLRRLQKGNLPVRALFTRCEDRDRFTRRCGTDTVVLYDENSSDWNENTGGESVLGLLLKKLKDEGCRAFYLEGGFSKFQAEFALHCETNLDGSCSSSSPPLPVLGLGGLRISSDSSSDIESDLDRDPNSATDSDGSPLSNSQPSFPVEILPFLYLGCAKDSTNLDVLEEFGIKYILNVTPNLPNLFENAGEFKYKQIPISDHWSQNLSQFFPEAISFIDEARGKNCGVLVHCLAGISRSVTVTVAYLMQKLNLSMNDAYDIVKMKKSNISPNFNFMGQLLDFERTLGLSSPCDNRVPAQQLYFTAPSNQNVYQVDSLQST

Row | Structure (SMILES) | inhibition
1 | CC(C)c1ccc(N2C(=O)NC(=O)/C(=C/c3ccc(I)o3)C2=O)cc1 | 12.4%
2 | O=C1NC(=S)N/C1=C/c1ccc2c(c1)OCO2 | 5.3%
3 | COc1ccccc1/C=C1\SC(=S)N(Cc2ccco2)C1=O | 0.9%
4 | NC(=O)C1CCN(C(=O)CN2CCCc3ccccc32)CC1 | 1.6%
5 | CC(C)(C)c1cc(Br)ccc1OCC(=O)Nc1ccc2c(c1)OCCO2 | 6.4%
6 | Oc1cccc(C=Nc2ccc(Cl)c(Cl)c2)c1 | -1.5%
7 | CCOc1ccc(-c2cc(OCC)c3c(C)oc(C)c3c(=[O+]CC)c2)cc1 | 3.9%
8 | O=C(N/N=C\c1cn(Cc2ccc(Cl)c(Cl)c2)c2ccccc12)c1ccc([N+](=O)[O-])cc1 | -0.1%
9 | CNS(=O)(=O)c1cc(O)c2c(S(=O)(=O)NC)cccc2c1 | 6%
10 | CC(=O)N(C)C1=C(Cl)C(=O)c2ccccc2C1=O | 54.9% (active)
11 | Oc1ccccc1/C=N/Nc1cc(N2CCCCC2)nc(N2CCCCC2)n1 | -0.5%
12 | CCC(=O)N1c2ccc(S(=O)(=O)CCC(=O)N3CCn4c3nc3ccccc34)cc2CC1C (centres undefined) | 6.1%
13 | O=C(Cc1ccccc1)Nc1cc(C(=O)O)cc(C(=O)O)c1 | 0.2%
14 | Oc1ccc(Br)cc1C=Nc1ccc(Cl)c2cccnc12 | 14.2%
15 | CC(C)(C)C(=O)CC(O)(c1ccccc1)C(F)(F)C(F)F (centres undefined) | -1.8%
16 | O=C1CCCC2=C1C(c1ccc(Cl)cc1)Nc1ccccc1N2 (centres undefined) | 0.4%
17 | O=C1NC(=S)S/C1=C\c1ccccc1[N+](=O)[O-] | 122% (active)
18 | CCOC(=O)CCn1nnc(N)n1 | -5%
19 | Clc1cccc(Nc2nc3c(s2)CCCC3)c1 | 0.9%
20 | O=P(c1ccccc1)(c1ccccc1)C(O)c1ccco1 (centres undefined) | 4.6% and -1.6%
21 | N#Cc1c(N)nc(SCC(=O)c2ccccc2)c(C#N)c1-c1ccc(Cl)cc1 | 6.2%
22 | CCOc1cc(C(=O)Nc2ccc(Br)cc2F)cc(OCC)c1OCC | 5.8%
23 | Cc1c(-c2cccc(Cl)c2)nc2ccccc2c1C(=O)O | 1.1%
24 | C=CCn1c(NC(=O)c2ccccc2)c(C#N)c2nc3ccccc3nc21 | 23.5%
25 | O=C1NC(=S)N(c2ccccc2F)C(=O)/C1=C/c1ccc(I)o1 | 91.2% (active)

Row | Structure (SMILES) | inhibition
26 | O=C1OCCC1Sc1nc2ccccc2[nH]1 (centres undefined) | -11%
27 | O=C(CCCn1c(=O)c2sccc2n(Cc2ccc(F)cc2)c1=O)NCc1ccco1 | -8.3%
28 | O=C(O)c1ccccc1-c1ccc(/C=c2\sc3nc4cc(Br)cnc4n3c2=O)o1 | 52.1% (active)
29 | COc1ccc(C2CC(=O)C3=C(C2)Nc2ccccc2NC3c2cccs2)cc1 (centres undefined) | 3.6%
30 | O=C1N=c2ccccc2=C1c1sc(=O)n(-c2ccc(O)cc2)c1O | 0.6%
31 | O=C1NC(=S)N/C1=C\c1ccc(-c2cc([N+](=O)[O-])ccc2Br)o1 | 50% (active)
32 | N#Cc1c(N)sc2c1CCN(Cc1ccccc1)C2 | 14.1%
33 | Cc1ccc(-c2nnc(NC(=O)Nc3ccc(Cl)c(Cl)c3)s2)cc1 | -1.5%
34 | COc1ccc(NC(=O)C(=O)NCc2ccco2)cc1Cl | -2.8%
35 | CC(C)c1ccc(NC2=NS(=O)(=O)c3cc([N+](=O)[O-])ccc32)cc1 | 2.8%
36 | O=c1/c(=C\c2ccc(-c3cccc(Cl)c3)o2)sc2nc3ccccc3n12 | 0.1%
37 | COc1cc(/C=C2/SC(=S)N(CC(=O)Nc3cccc(C(=O)O)c3)C2=O)cc(OC)c1OC | 1.9%
38 | Cc1onc(-c2ccccc2)c1C(=O)NCCNc1c(Cl)cccc1[N+](=O)[O-] | 3.9%
39 | COc1cc(C(=O)NC(NC(=S)Nc2ccc(C(C)=O)cc2)C(Cl)(Cl)Cl)cc(OC)c1OC (centres undefined) | 3.5%
40 | O=C(NC1(O)C(=O)c2ccccc2C1=O)c1ccccc1 | 21.6%
41 | Cc1ccc(C)n1-c1ccc(SCC(=O)O)cc1 | 106% (active)
42 | COc1cc(/C=N/NC(=O)Cc2nnc(N)s2)ccc1OCc1ccc(Cl)cc1Cl | 0.3%
43 | Nn1c(SCC(=O)NC2CCCCC2)nnc1-c1ccccc1 | -1.2%
44 | CCC(=O)c1ccc(N2CCN(C(=O)c3ccc(F)c(F)c3)CC2)c(F)c1 | 2%
45 | Cc1cc([N+](=O)[O-])cc2c1NC(=O)C2=O | 79.8% (active)
46 | O=c1c2ccc(Br)c3cccc(c32)c2nc3ccc4c5c(ccc(c35)n12)CC4 | 0.3%
47 | Cc1cc(Br)cc(C)c1NC(=O)c1ccc2c(c1)OCCO2 | 82.6% (active)
48 | COc1ccc(Cn2c3nc4ccccc4nc3c3c(=O)n(Cc4ccco4)c(C)nc32)cc1 | 8.3%
49 | CC(Cc1ccccc1)N=Cc1c(O)[nH]c2ccccc12 (centres undefined) | 3.3%
